# According to PubChem BioAssay (NCI):
# About 79,000 compounds went through this panel and 15% of them were active in at least one assay; those are over-represented in the sample as a whole. A number with no mark means an inactive call. Activity calls are given as the source filed them. Cut-off read from the data, not from the text of the source: active = growth inhibition above about 70%; inactive = the rest.
# Legend:
# [1] = NCI Yeast Anticancer Drug Screen. Data for the rad50 strain (AID 155);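 note: 0% = growth of vehicle-only cultures of the same strain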; settings: S. cerevisiae rad50 strain growth inhibition, active compounds read high
# Summary of the method: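 Readout: growth inhibition relative to vehicle-treated cultures. Compound exposure was carried out in a genetically defined yeast strain deficient in DNA damage repair.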
# [2] = NCI Yeast Anticancer Drug Screen. Data for the mec2-1 strain (AID 157); settings: S. cerevisiae mec2-1 strain, active compounds read high
# Summary of the method: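 Mutant yeast (mec2-1) grown with compound; growth inhibition relative to vehicle control reported.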
# [3] = NCI Yeast Anticancer Drug Screen. Data for the sgs1 mgt1 strain (AID 161);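 note: 0% = growth of cultures given vehicle only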; settings: S. cerevisiae sgs1 mgt1 strain, active compounds read high
# Summary of the method: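 Percent growth inhibition was derived by comparing compound-exposed mutant yeast with vehicle-exposed cultures. The strain carries alterations in DNA damage repair.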
# [4] = NCI Yeast Anticancer Drug Screen. Data for the cln2 rad14 strain (AID 165);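 note: 0% = growth equal to vehicle treated cultures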; settings: S. cerevisiae cln2 rad14 strain, active compounds read high
# Summary of the method: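 Readout is yeast growth inhibition versus vehicle-treated controls, using a strain with cln2 and rad14 alterations exposed to compound.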
# [5] = NCI Yeast Anticancer Drug Screen. Data for the bub3 strain (AID 167); settings: S. cerevisiae bub3 mutant strain, active compounds read high
# Summary of the method: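 Readout: yeast growth inhibition, expressed relative to vehicle-only wells. The test organism is a mutant strain from a panel with lesions in DNA repair or checkpoint genes.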
# [6] = NCI Yeast Anticancer Drug Screen. Data for the mlh1 rad18 strain (AID 175); settings: S. cerevisiae mlh1 rad18 strain growth inhibition, active compounds read high
# Summary of the method: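 Genetically defined yeast (DNA repair-deficient) exposed to compounds; growth inhibition determined relative to vehicle.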
# [7] = at 5.0 µM (retest, dose inferred, filed as 0.5)
# [8] = at 50.0 µM (retest, dose inferred, filed as 5.0)
Compound,"growth inhibition [1, 7]","growth inhibition [1, 8]",growth inhibition ([1]; at 50.0 µM),"growth inhibition [2, 7]","growth inhibition [2, 8]",growth inhibition ([2]; at 50.0 µM),"growth inhibition [3, 7]","growth inhibition [3, 8]",growth inhibition ([3]; at 50.0 µM),"growth inhibition [4, 7]","growth inhibition [4, 8]",growth inhibition ([4]; at 50.0 µM),"growth inhibition [5, 7]","growth inhibition [5, 8]",growth inhibition ([5]; at 50.0 µM),"growth inhibition [6, 7]","growth inhibition [6, 8]",growth inhibition ([6]; at 50.0 µM)
O=C1C=CC(=O)N1c1ccc(O)cc1,15%,94% (active),96.3% (active),23%,98% (active),98.4% (active),18%,86% (active),94.1% (active),-1%,98% (active),98.3% (active),4%,97% (active),96.8% (active),11%,98% (active),91.8% (active)
CCOC(=O)C1=C(C(=O)c2ccccc2)C(c2cccc([N+](=O)[O-])c2)C(C(=O)c2ccccc2)=C(C(=O)OCC)N1,-3%,60%,56.2%,5%,33%,25.6%,21%,36%,25.6%,-9%,27%,17%,-7%,63%,38.5%,-28%,42%,67.7%
CN(C)c1ccc2cc3c(cc2c1)Oc1ccccc1N3.[Cl][Zn][Cl],36%,90% (active),84.2% (active),38%,95% (active),85% (active),37%,94% (active),87.8% (active),29%,94% (active),83.9% (active),48%,95% (active),83.8% (active),42%,91% (active),83.3% (active)
CCOC(=O)/C(=C\c1ccc2ccccc2c1)P(=O)(OCC)OCC,-3%,59%,78.2% (active),3%,81% (active),79.5% (active),9%,66%,72% (active),30%,69%,65.4%,29%,88% (active),74% (active),17%,88% (active),59.3%
O=[N+]([O-])c1ccc([I+]c2ccccc2)cc1,86% (active),96% (active),82.8% (active),40%,95% (active),86% (active),77% (active),96% (active),87.2% (active),30%,87% (active),82.9% (active),61%,96% (active),88.2% (active),82% (active),95% (active),
O=C(CCl)N(c1ccccc1)c1ccccc1,5%,59%,89.7% (active),3%,59%,90.2% (active),1%,54%,91.8% (active),1%,39%,68.5%,8%,63%,86.5% (active),2%,73% (active),92.8% (active)
OC(c1cc(-c2ccc(C(F)(F)F)cc2)nc(C(F)(F)F)c1)C1CCCCN1 (configuration not stated),23%,39%,56.1%,24%,35%,76.2% (active),33%,60%,45.5%,31%,7%,25.7%,11%,36%,33.5%,34%,65%,
Oc1c(C(Nc2ccccc2)c2ccccc2)ccc2cccnc12 (configuration not stated),-5%,92% (active),96.9% (active),-2%,97% (active),81.2% (active),-4%,94% (active),99% (active),-4%,92% (active),96.2% (active),-8%,94% (active),84% (active),0%,92% (active),96% (active)
COc1ccc(NC(=O)/C(=C/N2C(=O)/C(=C/c3ccc(OC)c(OC)c3)NC2=S)C(C)=O)cc1,5%,66%,54.3%,-3%,85% (active),53.1%,-5%,86% (active),51.9%,-22%,51%,37%,-21%,76% (active),64.8%,-6%,82% (active),76.7% (active)
O=C1C=CC(=O)N1c1cccc2c1CCCC2,99% (active),99% (active),91.9% (active),100% (active),100% (active),93.8% (active),100% (active),99% (active),94.7% (active),99% (active),99% (active),93.5% (active),100% (active),99% (active),93.6% (active),99% (active),99% (active),93.1% (active)
CCOC(=O)C1(C)CCCC1N (configuration not stated),-1%,52%,-37.3%,2%,93% (active),-35%,-4%,42%,-17.6%,21%,94% (active),53.1%,14%,98% (active),-5.45%,14%,82% (active),15.7%
O=C(Nc1ccc(Cl)c(Cl)c1)Nc1ccccc1O,5%,50%,46.2%,6%,35%,39.9%,0%,31%,48.8%,12%,39%,53.3%,46%,78% (active),64%,1%,54%,76.2% (active)
C(=N\Nc1ccc2ccccc2n1)/c1ccccn1,49%,72% (active),90.7% (active),30%,78% (active),92.6% (active),46%,85% (active),93.1% (active),31%,63%,90.7% (active),44%,81% (active),92.3% (active),50%,87% (active),92.1% (active)
CCCCC(CCc1ccc([N+](=O)[O-])cc1)(C(C)=O)C(=O)OCC (configuration not stated),1%,-41%,59.7%,2%,-10%,13.1%,-2%,24%,47%,-4%,-14%,4.75%,11%,45%,83.2% (active),-10%,-50%,62%
COC1=CC(=O)c2c(O)c3c(c(O)c2C1=O)CC(C)(O)OC3 (configuration not stated),87% (active),92% (active),78% (active),62%,87% (active),68.8%,89% (active),92% (active),80.2% (active),21%,45%,47.9%,51%,73% (active),74.6% (active),89% (active),97% (active),82.7% (active)
NC1=C(Br)C(=O)c2ncccc2C1=O,56%,94% (active),87.7% (active),19%,86% (active),91.5% (active),34%,93% (active),91.5% (active),18%,90% (active),90% (active),9%,83% (active),90.3% (active),50%,95% (active),
O=[N+]([O-])C=C(c1ccccc1)c1ccccc1,-23%,93% (active),96.8% (active),-12%,89% (active),87.8% (active),7%,86% (active),77.8% (active),-20%,63%,76.8% (active),-1%,90% (active),88% (active),-12%,94% (active),93.2% (active)
Cc1cc(C)c(C#N)c(Sc2nc(C)c([N+](=O)[O-])c(C)c2C#N)n1,56%,54%,66.7%,37%,44%,29.7%,49%,54%,84.5% (active),41%,51%,42.3%,51%,61%,15%,57%,55%,54.6%
CC1C(c2ccccc2)OCCN1C(=S)Nc1ccc(S(=O)(=O)N2CCCCC2)cc1 (configuration not stated),46%,86% (active),85.4% (active),46%,84% (active),89.2% (active),65%,97% (active),91.5% (active),62%,96% (active),89.7% (active),73% (active),96% (active),90.1% (active),43%,88% (active),86.4% (active)
COc1ccc(OC)c(Cc2cnc3nc(N)nc(N)c3c2C)c1,21%,35%,67.5%,18%,74% (active),19.7%,12%,36%,41.5%,9%,19%,6.45%,13%,19%,29.1%,18%,23%,-1.5%
